Assay results taken from PubChem BioAssay.
Entries with a potency or affinity are not part of this list. Results filed as inconclusive are left out. Activity calls are given as the source filed them. Unless noted, how the calls were made is not given here.

Assays:
[1] = RMG-1 ovarian cancer cell viability loss – cherry-pick, dose response (AID 687029;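 active means signal drop whose fitted half-maximal concentration is at most twice the top valid dose, in every test run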;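 further: cells exposed to compound for 96 hours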)
[2] = IOSE-T80 viability loss, PAX8-independent line – cell-based, cherry-pick, selectivity assay for PAX8 inhibitor project, dose response (AID 687032;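 active means fitted half-maximal concentration for viability loss no higher than twice the top valid dose, in every repeat run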;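 further: cells exposed to compound for 96 h before reading; 0% = neutral control wells and -100% = 2 µM mitoxantrone kill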)
[3] = CMV-driven luciferase expression suppression in HEK293 – cell-based, luminescence, dry powder, counter-screen for Pax8 inhibitor project, dose response (AID 743020;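 active means signal-lowering compounds whose fitted half-maximal concentration is at or below twice the top tested dose in every run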;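 further: HEK293 cells stably expressing the CMV luciferase reporter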)
[4] = general cell-killing toxicity readout – plate reader, dry powder samples, cytotoxicity control for PAX8 inhibitor project, dose response (AID 743021)
[5] = IGROV1 cell killing – plate reader, dry powder samples, PAX8 inhibitor project, dose response (AID 743043);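 further: more negative means fewer viable cells or more cytotoxicity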
[6] = OVCAR-3 cell viability loss – plate reader, dry powder samples, PAX8 inhibitor project, dose response (AID 743044); conditions: max activity: at 35 µM, active compounds read low unless noted
[7] = toxicity toward immortalized ovarian surface epithelium – cell-based, plate reader, dry powder samples, cytotoxicity control for PAX8 inhibitor project, dose response (AID 743045);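 further: 0% = neutral control median and -100% = positive control median; more negative values mean more cell killing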
[8] = A2780 cell killing – plate reader, dry powder samples, cytotoxicity control, dose response (AID 743046);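 further: 0% = neutral control wells and -100% = cytotoxic reference compound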
[9] = OVCAR8 cell viability loss – plate reader, dry powder samples, PAX8 project, dose response (AID 743197)

Measured: max activity

C[C@H]1CCCCO[C@@H](CN(C)Cc2ccc(C(F)(F)F)cc2)[C@@H](C)CN([C@@H](C)CO)C(=O)c2cc(NS(=O)(=O)c3cccs3)ccc2O1
inactive: [1] | [2] | [3] | [4] | [5] | [6] -8.06% [at 4.2 µM, active compounds read low] | [7] | [8] | [9]

Cc1ccc(S(=O)(=O)Nc2ccc3c(c2)C(=O)N([C@@H](C)CO)C[C@H](C)[C@@H](CN(C)C(=O)Nc2ccc(C(F)(F)F)cc2)OCCCC[C@H](C)O3)cc1
inactive: [1] | [2] | [3] | [4] | [5] | [6] -5.62% | [7] | [8] | [9]

C[C@H]1CN([C@@H](C)CO)C(=O)CCCn2nncc2CO[C@@H]1CN(C)C(=O)Nc1ccc(-c2cccs2)cc1
inactive: [1] | [2] | [3] | [4] | [5] | [6] -29.9% | [7] | [8] | [9]

C[C@@H]1CCCCO[C@@H](CN(C)CC2CCCCC2)[C@@H](C)CN([C@@H](C)CO)C(=O)c2cc(NC(=O)Nc3ccc(C(F)(F)F)cc3)ccc2O1
inactive: [1] | [2] | [3] | [4] | [5] | [6] 17.1% [at 0.5 µM, active compounds read low] | [7] | [8] | [9]

C[C@@H]1CN([C@H](C)CO)C(=O)c2c(c3ccccc3n2C)-c2ccccc2CO[C@H]1CN(C)C(=O)Nc1cccc(C(F)(F)F)c1
inactive: [1] | [2] | [3] | [4] | [5] | [6] -25.5% [at 16 µM, active compounds read low] | [7] | [8]

C[C@H]1CN([C@@H](C)CO)C(=O)c2cc(NS(=O)(=O)c3ccc(Cl)cc3)ccc2O[C@H]1CN(C)Cc1ccc(Cl)c(Cl)c1
inactive: [1] | [2] | [3] | [4] | [5] | [6] -29.6% | [7] | [8]

Cc1ccc(S(=O)(=O)Nc2ccc3c(c2)C(=O)N([C@@H](C)CO)C[C@H](C)[C@H](CN(C)Cc2ccc(C(F)(F)F)cc2)OCCCC[C@@H](C)O3)cc1
inactive: [1] | [2] | [3] | [4] | [5] | [6] 9.21% | [7] | [8]

C[C@H](CO)N1C[C@H](C)[C@@H](CN(C)C(=O)Nc2ccc(F)cc2)OCc2ccccc2-c2c(n(C)c3ccccc23)C1=O
inactive: [1] | [2] | [3] | [4] | [5] | [6] 31.5% | [7] | [8] | [9]

Cc1ccc(S(=O)(=O)N(C)C[C@@H]2OCCCC[C@@H](C)Oc3ccc(NS(=O)(=O)c4ccc(Cl)cc4)cc3C(=O)N([C@H](C)CO)C[C@H]2C)cc1
inactive: [1] | [2] | [3] | [4] | [5] | [6] -13.3% [at 4.2 µM, active compounds read low] | [7] | [8]

C[C@@H]1CN([C@H](C)CO)C(=O)Cc2cc(NC(=O)Nc3ccc(F)cc3)ccc2O[C@H]1CN(C)C(=O)Nc1ccc(C(F)(F)F)cc1
inactive: [1] | [2] | [3] | [4] | [5] | [6] -34.3% | [7] | [8] | [9]

C[C@@H]1CN([C@H](C)CO)C(=O)c2cc(NC(=O)c3ccccc3)ccc2O[C@@H](C)CCCCO[C@H]1CN(C)Cc1ccc(C(F)(F)F)cc1
inactive: [1] | [2] | [3] | [4] | [5] | [6] -5.41% [at 0.5 µM, active compounds read low] | [7] | [8] | [9]

C[C@@H]1CCCCO[C@H](CN(C)Cc2ccncc2)[C@H](C)CN([C@@H](C)CO)C(=O)c2cc(NC(=O)Nc3ccc(C(F)(F)F)cc3)ccc2O1
inactive: [1] | [2] | [3] | [4] | [5] | [6] -11.1% [at 0.26 µM, active compounds read low] | [7] | [8] | [9]

C[C@@H]1CN([C@H](C)CO)C(=O)c2c(c3ccccc3n2C)-c2ccccc2CO[C@@H]1CN(C)C
inactive: [1] | [2] | [3] | [4] | [5] | [6] 18.1% [at 0.5 µM, active compounds read low] | [7] | [8] | [9]

C[C@@H]1CN([C@@H](C)CO)C(=O)Cc2cc(NC(=O)Nc3ccc(F)cc3)ccc2O[C@H]1CN(C)Cc1ccc(Cl)c(Cl)c1
inactive: [1] | [2] | [3] | [4] | [5] | [6] 11.5% [at 4.2 µM, active compounds read low] | [7] | [8] | [9]

C[C@@H]1CN([C@@H](C)CO)C(=O)c2cc(NC(=O)Nc3ccc4c(c3)OCO4)ccc2O[C@@H]1CN(C)C(=O)Nc1ccc(C(F)(F)F)cc1
inactive: [1] | [2] | [3] | [4] | [5] | [6] 51.3% [at 0.26 µM, active compounds read low] | [7] | [8] | [9]

C[C@H]1CCCCO[C@@H](CN(C)C(=O)c2ccccc2)[C@@H](C)CN([C@@H](C)CO)C(=O)c2cc(NC(=O)Nc3ccc(C(F)(F)F)cc3)ccc2O1
inactive: [1] | [2] | [3] | [4] | [5] | [6] 13.2% [at 1.1 µM, active compounds read low] | [7] | [8] | [9]

C[C@@H]1CN([C@H](C)CO)C(=O)c2cc(NC(=O)Nc3ccc(F)cc3)ccc2O[C@@H](C)CCCCO[C@H]1CN(C)Cc1ccc(Cl)c(Cl)c1
inactive: [1] | [2] | [3] | [4] | [5] | [6] 26% | [7] | [8] | [9]

O=C(Nc1ccc(C(F)(F)F)cc1)N1C[C@@H]2N[C@H](C1)C2c1ccc(-c2ccccc2)cc1 (some centres not stated)
inactive: [1] | [2] | [3] | [4] | [5] | [6] 13.9% [at 0.26 µM, active compounds read low] | [7] | [8] | [9]

C[C@@H]1CN([C@@H](C)CO)C(=O)c2cc(NS(=O)(=O)c3ccccc3)ccc2O[C@@H](C)CCCCO[C@@H]1CN(C)Cc1ccc(C(F)(F)F)cc1
inactive: [1] | [2] | [3] | [4] | [5] | [6] -5.59% | [7] | [8] | [9]

C[C@@H]1CCCCO[C@H](CN(C)C(=O)Nc2ccc(C(F)(F)F)cc2)[C@@H](C)CN([C@@H](C)CO)C(=O)c2cc(NC(=O)Nc3ccccc3)ccc2O1
inactive: [1] | [2] | [3] | [4] | [5] | [6] -5.92% [at 16 µM, active compounds read low] | [7] | [8] | [9]

C[C@@H]1CCCCO[C@@H](CN(C)C(=O)C2CCCCC2)[C@H](C)CN([C@H](C)CO)C(=O)c2cc(NS(=O)(=O)c3ccc(Cl)cc3)ccc2O1
inactive: [1] | [2] | [3] | [4] | [5] | [6] -13.3% [at 0.5 µM, active compounds read low] | [7] | [8] | [9]

CC(C)CC#Cc1ccc2c(c1)O[C@@H](CN(C)Cc1ccncc1)[C@H](C)CN([C@@H](C)CO)S2(=O)=O
inactive: [1] | [2] | [3] | [4] | [5] | [6] 11.2% [at 4.2 µM, active compounds read low] | [7] | [8] | [9]

C[C@@H]1CCCCO[C@H](CN(C)CC2CCCCC2)[C@H](C)CN([C@H](C)CO)C(=O)c2cc(NS(=O)(=O)c3ccc(Cl)cc3)ccc2O1
inactive: [1] | [2] | [3] | [4] | [5] | [6] 10.1% | [7] | [8] | [9]

C[C@H](CO)N1C[C@H](C)[C@@H](CN(C)Cc2ccc(C(F)(F)F)cc2)Oc2ccc(NS(=O)(=O)c3ccc(F)cc3)cc2CC1=O
inactive: [1] | [2] | [3] | [4] | [5] | [6] 24.7% [at 16 µM, active compounds read low] | [7] | [8] | [9]

CO[C@H]1CN(C)C(=O)c2cc(NC(=O)c3nc4ccccc4s3)ccc2OC[C@H](C)N(Cc2cccnc2)C[C@H]1C
inactive: [1] | [2] | [3] | [4] | [5] | [6] 15.1% [at 0.26 µM, active compounds read low] | [7] | [8] | [9]

C[C@@H]1CCCCO[C@H](CN(C)Cc2ccc(C(F)(F)F)cc2)[C@H](C)CN([C@@H](C)CO)C(=O)c2cc(NC(=O)Nc3ccc(F)cc3)ccc2O1
inactive: [1] | [2] | [3] | [4] | [5] | [6] -17.3% | [7] | [8] | [9]

C[C@@H]1CCCCO[C@H](CN(C)Cc2ccc(C(F)(F)F)cc2)[C@H](C)CN([C@H](C)CO)C(=O)c2cc(NC(=O)Nc3ccc(F)cc3)ccc2O1
inactive: [1] | [2] | [3] | [4] | [5] | [6] 10.2% [at 1 µM, active compounds read low] | [7] | [8] | [9]

C[C@@H]1CCCCO[C@@H](CN(C)Cc2ccc(C(F)(F)F)cc2)[C@H](C)CN([C@H](C)CO)C(=O)c2cc(NS(=O)(=O)c3ccc(Cl)cc3)ccc2O1
inactive: [1] | [2] | [3] | [4] | [5] | [6] -15.2% [at 1.1 µM, active compounds read low] | [7] | [8] | [9]

C[C@H](CO)N1C[C@H](C)[C@@H](CN(C)Cc2ccc(Cl)c(Cl)c2)OCCCC[C@H](C)Oc2ccc(NC(=O)Nc3ccccc3)cc2C1=O
inactive: [1] | [2] | [3] | [4] | [5] | [6] -26.8% [at 0.26 µM, active compounds read low] | [7] | [8] | [9]
